Data as given in PubChem BioAssay AID624141 (Broad Institute, 2012).
Among all 17,000 compounds or so, about 260 (1.5%) were called active. The sample holds actives, similar compounds and a random draw of the others, so the mix is not that of the screen.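 Rule for the calls: active = spot fluorescence over background with P-value below 7% in all four replicate spots, showing protein binding; inactive = the rest.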

The molecules below were run against Myc proto-oncogene protein (Homo sapiens) (UniProt P01106) (assay: small molecules binding His-tagged c-Myc – biochemical, small molecule microarray, anti-His fluorescence, primary screen (AID 624141)).
Sequence of Myc proto-oncogene protein (Homo sapiens) (P01106 whole entry, looked up): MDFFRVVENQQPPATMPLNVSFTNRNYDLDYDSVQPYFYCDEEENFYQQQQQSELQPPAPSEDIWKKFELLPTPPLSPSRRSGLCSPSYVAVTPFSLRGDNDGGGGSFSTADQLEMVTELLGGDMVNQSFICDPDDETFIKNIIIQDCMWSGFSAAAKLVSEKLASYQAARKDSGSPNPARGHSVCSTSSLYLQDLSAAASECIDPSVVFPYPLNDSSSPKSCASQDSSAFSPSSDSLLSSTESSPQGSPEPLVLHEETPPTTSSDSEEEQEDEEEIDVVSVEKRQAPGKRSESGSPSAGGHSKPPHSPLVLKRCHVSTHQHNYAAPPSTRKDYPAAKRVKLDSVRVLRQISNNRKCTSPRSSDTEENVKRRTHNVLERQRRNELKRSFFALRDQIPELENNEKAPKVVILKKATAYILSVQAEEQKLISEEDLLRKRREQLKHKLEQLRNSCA

outcome, inactive:
Cc1cccc(OCCCC(=O)Nc2sc3c(c2C(N)=O)CCCC3)c1C
C[C@@H]1CCCCO[C@H](CN(C)Cc2ccccc2)[C@H](C)CN([C@@H](C)CO)C(=O)c2cc(NS(=O)(=O)c3ccccc3)ccc2O1
CN(C)c1ccc(NC(=O)CSc2nc3c(c(C(F)(F)F)c2C#N)CCCCCC3)cc1
COc1ccc(C#Cc2ccc3c(c2)[C@]2(C(=O)N3)[C@H](C(=O)N3CCc4cc(OC)c(OC)cc4C3)[C@H]3C(=O)O[C@H](c4ccccc4)[C@H](c4ccccc4)N3[C@@H]2c2ccc(O)cc2)cc1
C[C@@H]1CCCCO[C@@H](CN(C)C(=O)Nc2ccccc2)[C@@H](C)CN([C@@H](C)CO)C(=O)c2cc(N(C)C)ccc2O1
COc1ccc(S(=O)(=O)N(C)C[C@H]2Oc3c(NS(=O)(=O)c4cccs4)cccc3C(=O)N([C@H](C)CO)C[C@@H]2C)cc1
O=C(CCCCCCC(=O)NOCc1ccccc1)NO
C[C@@H]1CCCCO[C@H](CN(C)C(=O)Nc2ccccc2)[C@H](C)CN([C@H](C)CO)C(=O)c2cc(NC(=O)Nc3ccccc3)ccc2O1
C[C@@H]1CCCCO[C@@H](CN(C)Cc2ccc(C(=O)O)cc2)[C@H](C)CN([C@@H](C)CO)C(=O)c2cc(NC(=O)C3CCCCC3)ccc2O1
O=C(Nc1cccc(CCc2ccccn2)c1)c1ccc(Cl)cc1
COc1ccc(S(=O)(=O)Nc2cccc3c2O[C@H](CN(C)Cc2ccc4c(c2)OCO4)[C@H](C)CN([C@@H](C)CO)C3=O)cc1
Cc1cc(C)c2nc(-c3cccnc3)cc(C(=O)Nc3sc(Cc4ccccc4)cc3C(N)=O)c2c1
C[C@@H]1CN([C@H](C)CO)C(=O)Cc2cc(NC(=O)C3CC3)ccc2O[C@H]1CN(C)Cc1ccc2c(c1)OCO2
C[C@@H]1CN([C@H](C)CO)C(=O)c2cccc(NC(=O)Nc3ccccc3)c2O[C@@H]1CN(C)C(=O)NC1CCCCC1
C[C@@H]1CCCCO[C@@H](CN(C)Cc2ccc(C(=O)O)cc2)[C@H](C)CN([C@H](C)CO)C(=O)c2cc(NC(=O)Nc3ccc(F)cc3)ccc2O1
CC(C)NC(=O)N(C)C[C@@H]1OCCCC[C@H](C)Oc2ccc(NC(=O)Nc3ccccc3)cc2C(=O)N([C@H](C)CO)C[C@@H]1C
COc1ccc(NC(=O)N(C)C[C@@H]2Oc3ccc(NS(C)(=O)=O)cc3C(=O)N([C@@H](C)CO)C[C@@H]2C)cc1
OC1(c2ccc3c(c2)OCO3)OCC2C(c3ccc4c(c3)OCO4)OCC21O (configuration not stated)
C[C@@H]1CCCCO[C@H](CN(C)C(=O)CCC(F)(F)F)[C@H](C)CN([C@H](C)CO)C(=O)c2cc(NS(C)(=O)=O)ccc2O1
Cc1noc(C)c1S(=O)(=O)Nc1ccc2c(c1)C(=O)N([C@H](C)CO)C[C@@H](C)[C@@H](CN(C)Cc1ccccc1)OCCCC[C@@H](C)O2
Cc1cc(C(=O)c2ccccc2)ccc1OC(=O)COc1ccccc1[N+](=O)[O-]
COc1ccc(S(=O)(=O)N(C)C[C@@H]2Oc3ncc(C#Cc4ccc(F)cc4)cc3C(=O)N([C@H](C)CO)C[C@@H]2C)cc1
OC[C@@]1(O)CO[C@H](OC[C@H]2O[C@@H](OC(CCCCc3ccc(O)cc3)CCc3ccc(O)cc3)[C@H](O[C@H]3OC[C@](O)(CO)[C@H]3O)[C@@H](O)[C@@H]2O)[C@@H]1O (some centres not stated)
C[C@@H]1CN([C@@H](C)CO)C(=O)CCCn2cc(nn2)CO[C@@H]1CN(C)C(=O)C1CCCCC1
O=C1C(=O)N(CCn2c3ccccc3c3nc4ccccc4nc32)c2ccccc21
C[C@@H]1CN([C@@H](C)CO)C(=O)CCCn2cc(nn2)CO[C@H]1CN(C)C(=O)Nc1ccc(N2CCCCC2)cc1
Cc1noc(C)c1NC(=O)Nc1ccc2c(c1)CC(=O)N([C@@H](C)CO)C[C@@H](C)[C@@H](CN(C)C(=O)NC(C)C)O2
O=C(NCC1CCCO1)c1ccc(NC(=O)c2cc(-n3cnnc3)ccc2Cl)cc1 (configuration not stated)
COc1cccc(NC(=O)c2cc([N+](=O)[O-])ccc2NC(=O)CN2CCCCCC2)c1
C[C@@H]1CN([C@H](C)CO)C(=O)c2cccc(NS(=O)(=O)c3cccs3)c2O[C@@H]1CN(C)C(=O)Nc1cccc2ccccc12
Cc1noc(C)c1S(=O)(=O)Nc1ccc2c(c1)C(=O)N([C@H](C)CO)C[C@@H](C)[C@H](CN(C)C(=O)NC(C)C)OCCCC[C@@H](C)O2
C[C@H]1CN([C@@H](C)CO)C(=O)c2cc(N(C)C)ccc2O[C@@H]1CN(C)C(=O)Nc1ccc2c(c1)OCO2
O=C1O[C@H](c2ccccc2)[C@H](c2ccccc2)N2[C@H]1[C@@H](C(=O)N1CCN(c3ncccn3)CC1)[C@]1(C(=O)Nc3ccccc31)[C@H]2c1ccc(OCCO)cc1
C[C@H]1CN([C@@H](C)CO)C(=O)CCCn2cc(nn2)CO[C@@H]1CN(C)S(=O)(=O)c1cccs1
C[C@@H]1CN([C@H](C)CO)C(=O)Cc2cc(NC(=O)CCN3CCOCC3)ccc2O[C@H]1CN(C)C
Cc1scc(C(=O)NCCc2ccc(S(N)(=O)=O)cc2)c1-c1ccccc1
NC(=O)NCC#Cc1ccc2c(c1)[C@]1(C(=O)N2)[C@H](C(=O)Nc2nc3ccccc3s2)[C@H]2C(=O)O[C@H](c3ccccc3)[C@H](c3ccccc3)N2[C@@H]1c1ccc(OCCO)cc1
COC1OC(O)C(O)C12CC[C@@]1(O2)[C@H](C)C[C@H]2OC(=O)[C@@]3(C)CCC[C@]1(C)C23 (some centres not stated)
O=C(c1ccc(F)cc1)C1CCN(CCCCc2ccccc2)CC1
CC(C)NC(=O)Nc1ccc2c(c1)C(=O)N([C@@H](C)CO)C[C@H](C)[C@H](CN(C)C(=O)c1ccccc1)OCCCC[C@@H](C)O2
C/C=C(\C)C(=O)OC(/C=C/C(O)C(C)O)C1C=CC(=O)O1 (configuration not stated)
COc1ccc(C[C@H]2COC(=O)[C@@H]2Cc2ccc(O[C@@H]3O[C@H](CO)[C@@H](O)[C@H](O)[C@H]3O)c(OC)c2)cc1OC
COc1cc(CN2CCN(CCO)CC2)c([N+](=O)[O-])cc1OC
C[C@@H]1CN([C@@H](C)CO)C(=O)c2cc(NC(=O)Nc3cccc4ccccc34)ccc2O[C@@H]1CN(C)Cc1ccc(-c2ccccc2)cc1
Cc1cc2c(=O)n(C)c(SCC(=O)c3cc4ccccc4o3)nc2s1
Cc1noc(C)c1S(=O)(=O)Nc1ccc2c(c1)C(=O)N([C@H](C)CO)C[C@H](C)[C@@H](CN(C)C(=O)CCC(F)(F)F)OCCCC[C@H](C)O2
C[C@H](CO)N1C[C@H](C)[C@@H](CN(C)S(=O)(=O)c2ccc(Oc3ccccc3)cc2)OCc2cn(nn2)CCCC1=O
